# About 410 targets per protein were measured; listed, in parts, are those with the strongest signals and a random draw of the rest.
# B1: BT4246 (Bacteroides thetaiotaomicron), Q89ZX5 (protein)
# chain: MGSSHHHHHHENLYFQGHMASDYLDVVPPEQPNIDDAMSSPTRALGFLYSCYGGVSTDLPSAYLGEINSTTDEYVLPYSWNTDGYWGAYAFNTASSTNQDWLWGTTYQYIGQCYLFLQKLENAGSDIASDAEKEQWRAECQFLVAYYHFATLRRYGPIPITDSYIPMDTPTSEYNGRFHFDYCVDWIANQLDEAAKVLPANRTVTNEWGRATSTIAKAVKARLLLYAASPLWNGSFPYPNWQNENFETPGYGKALVSNTYDKSKWERALAACQEALTLATTSGDRELYDDDEYYSRQSLNLPFVPGVADVEDNKEFLKNVMKMRYAVSTRESEGNKEIIWGLSNQFDFYSRYPLRILKKSDGTWHAGYSGVSPTLYTFEHFYTANGKLPEKDLDFTPSSEWFESAGISSREDIIKLNVGREPRFYAWMAFDGGDYGTKFAAGSPLKLEMRNSEMHGYNPSLFNRDHSVTGFLTQKFVDPVTEFYTAGGSTSGTSAPTILFRLAELYLNVAECHAALGNTQEAIDALNPVRERAGIPKLTLADITNNMTIKDWVHNERFVELWNEGHRFFDVRRWAEGAKYFGANKREGLNAEVQSPTFEEFNKRTTVDAPYVWENRMYLNPVFYNEVYKNPQMVQAPGY
# Experiments:
# Test in all cases: glycan array binding signal (z-score within array); higher = stronger binding
# Details in all cases: glycan notation: IUPAC condensed, linker removed
# [1] = biological target: GlcNAc(a1-4)Gal(b1-4)GlcNAc(b1-3)Gal(b1-4)GlcNAc
# Summary of the method: (§1)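 Columns mapping to the same glycan were averaged after glycan names were converted to IUPAC-condensed notation. The data come from 3228 arrays in the Consortium for Functional Glycomics database, limited to those with an available protein sequence. Binding is reported as a within-array Z-score averaged across arrays of one protein sequence and across linkers.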
# [2] = biological target: GlcNAc(a1-4)Gal(b1-4)GlcNAc(b1-3)Gal(b1-4)[Fuc(a1-3)]GlcNAc(b1-3)Gal(b1-4)[Fuc(a1-3)]GlcNAc
# Summary of the method: as §1
# [3] = biological target: GlcNAc(b1-2)Man(a1-3)[GlcNAc(b1-4)][GlcNAc(b1-2)Man(a1-6)]Man(b1-4)GlcNAc(b1-4)[Fuc(a1-6)]GlcNAc
# Summary of the method: as §1
# [4] = biological target: GlcNAc(b1-3)Gal(b1-3)GalNAc
# Summary of the method: as §1
# [5] = biological target: GlcNAc(b1-3)Gal(b1-4)GlcNAc(b1-2)Man(a1-3)[GlcNAc(b1-3)Gal(b1-4)GlcNAc(b1-2)Man(a1-6)]Man(b1-4)GlcNAc(b1-4)GlcNAc
# Summary of the method: as §1
# [6] = biological target: GlcNAc(b1-3)Gal(b1-4)GlcNAc(b1-3)Gal(b1-4)GlcNAc(b1-2)Man(a1-3)[GlcNAc(b1-3)Gal(b1-4)GlcNAc(b1-3)Gal(b1-4)GlcNAc(b1-2)Man(a1-6)]Man(b1-4)GlcNAc(b1-4)[Fuc(a1-6)]GlcNAc
# Summary of the method: as §1
# [7] = biological target: GlcNAc(b1-3)Gal(b1-4)GlcNAc(b1-3)Gal(b1-4)GlcNAc(b1-2)[GlcNAc(b1-3)Gal(b1-4)GlcNAc(b1-3)Gal(b1-4)GlcNAc(b1-6)]Man(a1-6)[GlcNAc(b1-3)Gal(b1-4)GlcNAc(b1-3)Gal(b1-4)GlcNAc(b1-2)Man(a1-3)]Man(b1-4)GlcNAc(b1-4)[Fuc(a1-6)]GlcNAc
# Summary of the method: as §1
# [8] = biological target: GlcNAc(b1-3)Gal(b1-4)GlcNAc(b1-3)Gal(b1-4)GlcNAc(b1-3)Gal(b1-4)GlcNAc(b1-2)[GlcNAc(b1-3)Gal(b1-4)GlcNAc(b1-3)Gal(b1-4)GlcNAc(b1-3)Gal(b1-4)GlcNAc(b1-6)]Man(a1-6)[GlcNAc(b1-3)Gal(b1-4)GlcNAc(b1-3)Gal(b1-4)GlcNAc(b1-3)Gal(b1-4)GlcNAc(b1-2)Man(a1-3)]Man(b1-4)GlcNAc(b1-4)[Fuc(a1-6)]GlcNAc
# Summary of the method: as §1
# [9] = biological target: GlcNAc(b1-3)Gal(b1-4)GlcNAc(b1-6)[Gal(b1-3)]GalNAc
# Summary of the method: as §1
# [10] = biological target: GlcNAc(b1-3)[GlcNAc(b1-4)][GlcNAc(b1-6)]GlcNAc
# Summary of the method: as §1
# [11] = biological target: GlcNAc(b1-4)Gal(b1-4)GlcNAc
# Summary of the method: as §1
# Kdn(a2-6)Gal(b1-4)GlcNAc = biological target: Kdn(a2-6)Gal(b1-4)GlcNAc
# Summary of the method: as §1
# [12] = biological target: Man(a1-2)Man(a1-3)[Man(a1-2)Man(a1-6)]Man(a1-6)[Man(a1-2)Man(a1-2)Man(a1-3)]Man(b1-4)GlcNAc(b1-4)GlcNAc
# Summary of the method: as §1
# [13] = biological target: Man(a1-2)Man(a1-6)[Man(a1-3)]Man(a1-6)[Man(a1-2)Man(a1-2)Man(a1-3)]Man(b1-4)GlcNAc(b1-4)GlcNAc
# Summary of the method: as §1
# [14] = biological target: Man(a1-3)[Man(a1-6)]Man(a1-6)[Man(a1-3)]Man
# Summary of the method: as §1
# [15] = biological target: Neu5Ac(a2-3)Gal(b1-3)GlcNAc(b1-3)Gal(b1-4)GlcNAc
# Summary of the method: as §1
# [16] = biological target: Neu5Ac(a2-3)Gal(b1-4)GlcNAc(b1-3)Gal
# Summary of the method: as §1
# [17] = biological target: Neu5Ac(a2-3)Gal(b1-4)GlcNAc(b1-3)Gal(b1-4)GlcNAc(b1-6)[Gal(b1-3)]GalNAc
# Summary of the method: as §1
# [18] = biological target: Neu5Ac(a2-3)Gal(b1-4)[Fuc(a1-3)]GlcNAc(b1-3)GalNAc
# Summary of the method: as §1
# [19] = biological target: Neu5Ac(a2-3)Gal(b1-4)[Fuc(a1-3)]GlcNAc(b1-6)[Gal(b1-3)]GalNAc
# Summary of the method: as §1
# Neu5Ac(a2-6)Gal(b1-4)Glc = biological target: Neu5Ac(a2-6)Gal(b1-4)Glc
# Summary of the method: as §1
# [20] = biological target: Neu5Ac(a2-6)Gal(b1-4)GlcNAc(b1-2)Man(a1-3)[Neu5Ac(a2-3)Gal(b1-4)GlcNAc(b1-2)Man(a1-6)]Man(b1-4)GlcNAc(b1-4)GlcNAc
# Summary of the method: as §1
# [21] = biological target: Neu5Ac(a2-6)Gal(b1-4)GlcNAc(b1-3)Gal(b1-4)GlcNAc(b1-3)[Neu5Ac(a2-6)Gal(b1-4)GlcNAc(b1-3)Gal(b1-4)GlcNAc(b1-6)]GalNAc
# Summary of the method: as §1
# [22] = biological target: Neu5Gc(a2-3)Gal(b1-4)GlcNAc(b1-3)Gal(b1-4)GlcNAc(b1-2)Man(a1-3)[Neu5Gc(a2-3)Gal(b1-4)GlcNAc(b1-3)Gal(b1-4)GlcNAc(b1-2)Man(a1-6)]Man(b1-4)GlcNAc(b1-4)GlcNAc
# Summary of the method: as §1
binder,measurement,setting,value
B1,glycan array binding signal (z-score),[1],-0.394
same,glycan array binding signal (z-score),[2],3.11
same,glycan array binding signal (z-score),[3],2.52
same,glycan array binding signal (z-score),[4],-0.081
same,glycan array binding signal (z-score),[5],0.802
same,glycan array binding signal (z-score),[6],-0.16
same,glycan array binding signal (z-score),[7],1.52
same,glycan array binding signal (z-score),[8],0.637
same,glycan array binding signal (z-score),[9],-0.339
same,glycan array binding signal (z-score),[10],-0.635
same,glycan array binding signal (z-score),[11],-0.482
same,glycan array binding signal (z-score),Kdn(a2-6)Gal(b1-4)GlcNAc,1.42
same,glycan array binding signal (z-score),[12],-0.169
same,glycan array binding signal (z-score),[13],1.59
same,glycan array binding signal (z-score),[14],3.62
same,glycan array binding signal (z-score),[15],1.07
same,glycan array binding signal (z-score),[16],-0.929
same,glycan array binding signal (z-score),[17],0.439
same,glycan array binding signal (z-score),[18],4.68
same,glycan array binding signal (z-score),[19],2.47
same,glycan array binding signal (z-score),Neu5Ac(a2-6)Gal(b1-4)Glc,-0.168
same,glycan array binding signal (z-score),[20],-0.62
same,glycan array binding signal (z-score),[21],3.02
same,glycan array binding signal (z-score),[22],2.77

# From the supplement of paper PMC8728848
